In the library only some 4.5% were active in any assay of this set; here they are far more common.
Mdm2-MdmX inh: inhibitors of human Mdm2-MdmX association, primary screen, cell-based, luminescence, split luciferase, SaOS-2, uHTS | inhibition, % at 8 µM | actives 3% (n = 330,000) | SaOS-2 split-luciferase Mdm2/MdmX complementation | Protein Mdm4 (Homo sapiens) + E3 ubiquitin-protein ligase Mdm2 (Homo sapiens), …;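 active = inhibition of at least 50% at 8 µM in the primary screen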
Target sequence (O15151 whole entry, looked up): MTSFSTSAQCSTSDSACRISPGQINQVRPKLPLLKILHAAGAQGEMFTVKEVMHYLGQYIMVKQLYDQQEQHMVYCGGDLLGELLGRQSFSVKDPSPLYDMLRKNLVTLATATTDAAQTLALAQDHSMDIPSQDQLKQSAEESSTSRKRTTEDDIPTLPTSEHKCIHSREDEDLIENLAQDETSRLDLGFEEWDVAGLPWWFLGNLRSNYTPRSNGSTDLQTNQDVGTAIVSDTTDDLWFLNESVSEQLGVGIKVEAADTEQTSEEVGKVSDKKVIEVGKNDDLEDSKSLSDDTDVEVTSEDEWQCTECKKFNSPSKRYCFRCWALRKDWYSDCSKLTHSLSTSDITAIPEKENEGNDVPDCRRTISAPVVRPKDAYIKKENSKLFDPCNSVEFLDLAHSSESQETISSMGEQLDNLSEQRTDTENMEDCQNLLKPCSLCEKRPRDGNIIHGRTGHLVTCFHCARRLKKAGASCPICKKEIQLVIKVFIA
Target sequence (Q00987 whole entry, looked up): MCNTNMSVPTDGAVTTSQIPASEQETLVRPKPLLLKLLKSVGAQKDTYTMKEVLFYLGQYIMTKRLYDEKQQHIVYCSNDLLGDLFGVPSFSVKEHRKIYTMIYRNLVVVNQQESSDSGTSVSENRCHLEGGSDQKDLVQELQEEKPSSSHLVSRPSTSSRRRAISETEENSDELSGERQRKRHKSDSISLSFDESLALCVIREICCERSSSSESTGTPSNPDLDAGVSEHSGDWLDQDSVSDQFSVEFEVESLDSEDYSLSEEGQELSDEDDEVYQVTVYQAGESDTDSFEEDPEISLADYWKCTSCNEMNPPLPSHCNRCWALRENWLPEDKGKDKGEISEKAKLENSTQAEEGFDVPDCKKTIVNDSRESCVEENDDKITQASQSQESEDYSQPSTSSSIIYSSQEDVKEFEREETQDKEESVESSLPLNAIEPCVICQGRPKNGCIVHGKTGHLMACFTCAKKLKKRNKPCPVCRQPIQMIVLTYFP
Jurkat NFkB inh: inhibitors of induced NF-kB luciferase reporter, primary screen, TCR NF-kB activation inhibitor project, cell-based, luminescence, uHTS. Jurkat, PMA/ionomycin-induced NF-kB luciferase reporter. inhibition, % at 4 µM. actives 0.53% (n = 330,000). AID 435003, 2010; in the data active = inhibition above about 50%
697 NFkB inh: inhibitors of PMA/ionomycin-induced NF-kB reporter, 697 cells, primary screen, B-cell NF-kB inhibitor project, cell-based, luminescence, uHTS; 697 B-cell NF-kB luciferase reporter, 16 h; inhibition, % at 4 µM; actives 0.33% (n = 330,000); AID 435022, 2010; in the data active = inhibition above about 35%
aSyn UTR inh: MLPCN primary screen, SNCA 5' untranslated region. alpha-synuclein 5'UTR reporter, inhibitor activity. inhibition, % (tested at 7.5 µM). actives 0.82% (n = 300,000). AID 1813, 2009; in the data active = inhibition above about 60%; inconclusive = no clear call, values can overlap the other calls;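 note: H4 neuroglioblastoma cells stably carrying SNCA 5'UTR luciferase fusion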
Gli-Sufu antag: Gli-Sufu pathway antagonists, primary screen, luciferase luminescence, Sufu-KO-LIGHT cells, uHTS. inhibition, % at 5 µM. actives 0.74% (n = 340,000). AID 588413, 2011. Sufu-KO-LIGHT fibroblasts, Gli luciferase reporter luminescence;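 active = inhibition above about 55%, limit read from the data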
CSC inhib: cancer stem cell viability inhibitors, primary screen, luminescence; cancer stem cell-like cells viability; inhibition, % at 7.5 µM; actives 1.1% (n = 300,000); AID 2717, 2010; in the data active = inhibition above about 75%; inconclusive = no clear call, values can overlap the other calls; tested in HMLE shEcad cells
Jurkat NFkB conf: PMA/ionomycin-induced NF-kB reporter inhibitors, Jurkat retest, confirmation, T-cell NF-kB inhibitor project, cell-based, luminescence, single concentration; AID 435020, 2010; inhibition, % at 4 µM; actives 27% (n = 2,700); shares compounds with Jurkat NFkB inh; Jurkat NF-kB luciferase, 16 h;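 active = inhibition reaching about 45% at 4 µM in either replicate, limit read from the data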
A number is an active result; n = inactive; u = inconclusive; x = no result given.

SMILES	Mdm2-MdmX inh	Jurkat NFkB inh	697 NFkB inh	aSyn UTR inh	Gli-Sufu antag	CSC inhib	Jurkat NFkB conf
CN1/C(=C\C(=O)Nc2ccc(F)cc2)C(C)(C)c2ccccc21	n	n	n	n	n	n	x
Cc1ccc(S(=O)(=O)Cc2ccc(C(=O)N3CCN(c4cccc(C)c4C)CC3)o2)cc1	n	58	n	88	n	n	52
CCn1cc(CN2CCC(C(=O)Nc3cccc(-c4cccc(F)c4)c3)CC2)cn1	n	n	n	n	n	n	x
C=CC[C@H](CC(=O)N(CCO)Cc1ccccc1)C(=O)NCCOC(=O)[C@@H](CC=C)Cc1ccc(F)cc1	n	n	n	x	n	x	x
O=C(COC(=O)CNC(=O)c1sc2ccccc2c1Cl)Nc1c(Cl)cc(Cl)cc1Cl	n	n	n	n	n	n	x
O=C(Nc1nc2cc3c(cc2s1)OCO3)C1CCCCC1	n	n	n	n	n	n	n
CCOC(=O)C1=C(C)N=c2s/c(=C/c3cccc([N+](=O)[O-])c3O)c(=O)n2C1c1ccccc1 (stereo not drawn)	n	n	n	n	n	n	x
COc1ccc(-c2oc(=O)c3cc(OC)c(OC)cc3c2C#CCCO)cc1	n	n	n	x	n	x	x
Cc1cccnc1NC(=S)NC(=O)c1oc2ccccc2c1C	n	n	n	n	n	n	x
CCCC(=O)Nc1nc2ccc(OC)cc2s1	n	n	n	n	n	n	x
C/C=N\NC(=O)COc1cc(C)ccc1C	n	n	n	n	n	n	x
Cc1c(CNC(=O)C2CCC(=O)N(CCc3ccccc3)C2)cnn1C (stereo not drawn)	n	n	n	n	n	n	x
COc1cc(CN2CCNC(=O)C2CC(=O)NCc2csc(C(C)C)n2)cc(OC)c1 (stereo not drawn)	n	n	n	n	n	n	x
CC(C)(C)C(=O)NC(=S)Nc1cccc(C(=O)O)c1	n	n	n	n	n	n	x
Cc1ccc(S(=O)(=O)N2CCOCC2)cc1NC(=O)CSc1nnnn1C	n	n	n	n	n	n	x
Cn1nnc(-c2ccc(OCc3ccccc3F)cc2)n1	n	n	n	n	n	n	n
CC(=O)Nc1ccc(S(=O)(=O)N2CCSc3ccccc32)cc1	n	56	n	x	n	n	49
N#CC1(NC(=O)COC(=O)c2nccnc2N)CCCCC1	n	n	n	n	n	n	x
c1ccc(-c2cn(-c3ccccc3)c3ncnc(N4CCCCC4)c23)cc1	n	n	n	n	n	n	x
O=c1cc(-c2ccccc2)[nH]c2ccccc12	n	55	n	68	n	n	n
CCOc1ccc2oc(C(=O)Nc3cc(C)ccn3)c(C)c2c1	n	n	n	n	n	n	n
O=Cc1coc2c(ccc3ccccc32)c1=O	n	n	n	n	x	n	x
CC(=O)Nc1ccc(C(=O)Cn2c3[n+](c4c(F)c(F)ccc42)CCCCC3)cc1	n	n	n	n	n	n	x
O=C1CCC[C@@H]2Cc3nc4ccc(Cl)cc4cc3[C@@H]3CCN1[C@H]23	x	x	x	x	n	x	x
CCc1cccc2c(C(=O)CN3C(=O)NC4(CCCCCC4)C3=O)c[nH]c12	n	94	n	x	n	x	n
SMILES	Mdm2-MdmX inh	Jurkat NFkB inh	697 NFkB inh	aSyn UTR inh	Gli-Sufu antag	CSC inhib	Jurkat NFkB conf
CC(Oc1ccc(Br)cc1Cl)C(=O)Nc1ccncc1 (stereo not drawn)	n	53	n	n	n	x	n
CC1C/C(=N\NC(=O)c2ccc(NS(=O)(=O)c3ccc(Br)cc3)cc2)CC(C)(C)C1 (stereo not drawn)	n	n	n	n	n	n	x
CCSc1nccc(-c2nn(-c3ccc(C)cc3)ccc2=O)n1	n	51	n	n	n	n	n
CC(C)Cn1c(SCC(=O)Nc2cccnc2Cl)nnc1-c1ccco1	n	n	n	x	n	n	x
O=C(Nc1ccc(/C=C/c2nc3ccccc3o2)cc1)c1c(F)cccc1F	n	n	n	n	n	n	x
CCc1ccccc1NC(=O)CNC(=O)c1cccc(S(=O)(=O)N2CCN(Cc3ccccc3)CC2)c1	n	n	n	n	n	x	x
COCCNC(=O)c1cc(-c2ccccc2)nn1CC1CC(c2cccnc2)=NO1 (stereo not drawn)	n	n	n	n	n	n	x
CNC(=O)c1c(NC(=O)c2ccc(S(=O)(=O)N(C)c3ccccc3)cc2)sc2c1CCN(C(C)C)C2	n	n	n	n	n	n	x
COC(=O)c1c(-c2ccc(SC)cc2)sc2ccc(OC)cc12	n	n	n	x	n	n	n
N#Cc1cc2cc3c(cc2nc1SCC(=O)N1CCCC1)OCCO3	n	n	n	n	n	n	n
CCCC(=O)Nc1ccc2oc(-c3ccncc3)nc2c1	n	n	n	n	n	n	x
O=C(Nc1ccc(S(=O)(=O)N2CCCCC2)cc1)c1ccc(CN2CCc3ccccc3C2)cc1	n	80	n	n	n	n	78
Cc1cccc(C(=O)N(C(=O)c2cccc(C)c2)N(C)C)c1	x	x	x	x	n	x	x
O=C1C=C(c2ccc3ncccc3c2)C[C@@H](c2ccc3c(c2)OCO3)C1	n	70	n	x	n	n	50
COc1ccc(C(=O)C2CCCN(C(=O)c3cc(C(C)C)no3)C2)cc1F (stereo not drawn)	n	n	n	n	n	n	x
Cc1ccc(NC(=O)c2cc3ccccc3o2)nc1	n	n	n	n	n	n	n
Cc1ccc(O)c(NC(=O)C2CC(c3cccc(Br)c3)=NO2)c1 (stereo not drawn)	n	63	n	n	n	n	n
Cc1cccn2c(=O)c3cc(C(=O)N4c5ccccc5CC4C)n(C)c3nc12 (stereo not drawn)	n	n	n	n	n	n	x
Cc1[nH]n(-c2ccccc2)c(=O)c1C(=O)c1ccccc1	n	n	n	n	n	n	x
CCCCC1=NN(C(=O)c2ccco2)C(O)(C(F)(F)F)C1 (stereo not drawn)	n	n	n	n	n	n	x
CCOC(=O)N1CCN(c2c(NCc3ccc(F)cc3)c(=O)c2=O)CC1	n	61	n	n	n	n	n
COc1ccc(C(=O)c2c3ccc([N+](=O)[O-])cc3[n+]([O-])n2CCCC(N)=O)cc1	n	n	n	n	n	n	x
CN1C2CCC1CC(NC(=O)c1cc(Cl)cc3[nH]cnc13)C2 (stereo not drawn)	n	n	n	n	n	n	x
NS(=O)(=O)c1cccc(NC(=O)COC(=O)CCCc2c[nH]c3ccccc23)c1	n	n	n	n	n	n	x
COc1ccc(CCNc2cc(N3CCN(C(=O)c4ccc(C)cc4)CC3)ccc2[N+](=O)[O-])cc1OC	n	75	n	n	x	n	67
CCn1c(=O)c(C(=O)NCCCc2ccccc2)c(O)c2ccccc21	n	n	n	n	n	n	x
